These results are taken from the supplement of paper PMC11577813, “Eurasian spruce bark beetle detects lanierone using a highly expressed specialist odorant receptor, present in several functional sensillum types” (BMC Biology, 2024).

± gives the standard deviation of the averaged measurements.

The experiment has as its system (+)-trans-4-thujanol A-neuron OSN class. Put plainly: net action potential response of A-neuron (blank-subtracted) (spikes/s (Hz)); higher = stronger excitation. Conditions: 10 µg on filter paper; neuron: A neuron (large spike amplitude). As to the method: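 Single sensillum recordings from antennal olfactory sensilla of live adult Ips typographus. Each compound was 10 µg in paraffin oil on filter paper, delivered as a 0.5 s puff. Net response = spikes in the first 0.5 s of response minus the 0.5 s pre-stimulus count, doubled to give Hz, with blank response subtracted. Values are for the large-spike A-neuron class of each of seven sensillum types that co-house the lanierone B-neuron; N = 1-4 sensilla, averaged.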
Consider `C=CCc1ccc(OC)cc1` [Estragole], for which the “net action potential response” value was found to be 1 ± 2.

For the compound `O=Cc1ccccc1` [Benzaldehyde], the “net action potential response” value is -0.5 ± 1.9.

As for `Cc1ccccc1` [Toluene], the “net action potential response” value was determined as 0.5 ± 2.5.
